Measured values: PubChem BioAssay AID1117292 (Broad Institute, 2014)
Potency and affinity values are given separately. Inconclusive results are not listed. The source made the active and inactive calls.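 Rule for the calls: active = compound whose fitted half-maximal dose for signal loss lies within twice the top dose in every replicate test; inconclusive = tests disagree, or flat partial signal loss or poor fit; inactive = every test inactive, flat, rising or too weak.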

molecular target: Endoplasmic reticulum aminopeptidase 1 (Homo sapiens) (UniProt Q9NZ08); test: ERAP1 enzyme inhibitors, dose response, biochemical, fluorescence plate reader, dry powder (AID 1117292); conditions: purified ERAP1, Leu-AMC fluorescence, 60 min; series mostly up to 50 µM; activity change, negative = inhibition: at the top concentration
Sequence (Q9NZ08 whole entry, looked up): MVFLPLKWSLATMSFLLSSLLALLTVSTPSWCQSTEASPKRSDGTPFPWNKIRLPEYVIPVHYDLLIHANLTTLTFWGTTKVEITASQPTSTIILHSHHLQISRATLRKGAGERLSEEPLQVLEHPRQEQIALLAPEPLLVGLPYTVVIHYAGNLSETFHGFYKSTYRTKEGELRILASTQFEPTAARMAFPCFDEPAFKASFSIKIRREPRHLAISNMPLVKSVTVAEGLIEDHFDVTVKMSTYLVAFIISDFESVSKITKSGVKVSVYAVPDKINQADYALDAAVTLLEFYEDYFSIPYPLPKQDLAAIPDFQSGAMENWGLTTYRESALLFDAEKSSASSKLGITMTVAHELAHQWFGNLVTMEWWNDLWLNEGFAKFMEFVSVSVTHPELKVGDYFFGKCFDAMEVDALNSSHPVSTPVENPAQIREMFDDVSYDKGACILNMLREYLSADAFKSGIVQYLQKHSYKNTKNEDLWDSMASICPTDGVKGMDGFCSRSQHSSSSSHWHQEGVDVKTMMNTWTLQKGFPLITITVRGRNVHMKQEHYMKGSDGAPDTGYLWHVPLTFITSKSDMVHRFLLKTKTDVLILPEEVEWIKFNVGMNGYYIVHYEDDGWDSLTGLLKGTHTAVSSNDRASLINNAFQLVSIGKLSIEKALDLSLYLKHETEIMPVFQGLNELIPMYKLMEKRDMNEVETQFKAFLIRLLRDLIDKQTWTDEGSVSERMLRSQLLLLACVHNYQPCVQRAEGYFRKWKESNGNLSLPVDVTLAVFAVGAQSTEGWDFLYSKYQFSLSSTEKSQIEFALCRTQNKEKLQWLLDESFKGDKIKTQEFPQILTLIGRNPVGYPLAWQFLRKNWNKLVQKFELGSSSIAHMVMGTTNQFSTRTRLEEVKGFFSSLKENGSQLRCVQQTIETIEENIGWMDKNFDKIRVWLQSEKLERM

Activity change, negative = inhibition, inactive:
Cc1ccccc1S(=O)(=O)Nc1cc(C(F)(F)F)ccc1N1CCCCC1 8.63%, CC(=O)N1CCN(C(=O)C2CCCN2C(=O)Nc2ccc(C)cc2)CC1 (configuration not stated) 17.9%, O=S(=O)(Nc1cc(C(F)(F)F)ccc1N1CCCCC1)c1ccc(-c2ccccc2)cc1 12.5%, CC(=O)N1CCN(C(=O)C2(NC(=O)Nc3ccc(F)cc3)CCCC2)CC1 0.022%, COc1ccc(C(=O)Nc2cccc(C(F)(F)F)c2)cc1S(=O)(=O)O 36.9%, CC(=O)N1CCN(C(=O)C2(NC(=O)Nc3cccc(F)c3)CCCCC2)CC1 3.52%, O=S(=O)(Nc1cc(C(F)(F)F)ccc1N1CCCCC1)c1ccc(F)cc1 17.3%, CC(=O)N1CCN(C(=O)[C@@H]2CCN2C(=O)Nc2ccc(C)cc2)CC1 -14.6%, CC(=O)N1CCN(C(=O)CNC(=O)Nc2ccc(C)cc2)CC1 11.2%, CC(=O)N1CCN(C(=O)C2(NC(=O)Nc3cccc(C(F)(F)F)c3)CCCCC2)CC1 2.62%, CC(=O)N1CCN(C(=O)C2(NC(=O)NCCc3ccccc3)CCCCC2)CC1 5.8%, CC(=O)N1CCN(C(=O)C2(NC(=O)Nc3ccc(C(F)(F)F)cc3)CCCC2)CC1 26.2%, Cn1cnc(S(=O)(=O)Nc2cc(C(F)(F)F)ccc2N2CCCCC2)c1 13.7%, CC(=O)N1CCN(C(=O)C2(NC(=O)Nc3ccc(C(F)(F)F)cc3)CCCCC2)CC1 7.13%, CC(=O)N1CCN(C(=O)C2(NC(=O)NC(C)(C)C)CCCCC2)CC1 -0.89%, N#Cc1ccc(S(=O)(=O)Nc2cc(C(F)(F)F)ccc2N2CCCCC2)cc1 26%, CC(=O)N1CCN(C(=O)C2(NC(=O)Nc3ccccc3)CCCC2)CC1 11.7%, O=C(Nc1cc(C(F)(F)F)ccc1N1CCCCC1)c1ccc(S(=O)(=O)O)cc1 28%, COc1ccc(C(=O)Nc2cc(C)ccc2N2CCCCC2)cc1S(=O)(=O)O -6.98%, COc1ccc(C(=O)O)cc1S(=O)(=O)Nc1cc(C(F)(F)F)ccc1N(C)C 104%, O=S(=O)(Nc1cc(C(F)(F)F)ccc1N1CCCCC1)c1ccc(Br)cc1 24.4%

outcome, inactive:
COc1ccc(C(=O)O)cc1S(=O)(=O)Nc1cc(C(F)(F)F)ccc1N1CCCCC1
